HT1080 IDH1KD tx – HT-1080 IDH1 knockdown cell toxicity (counter line); HT-1080 IDH1 knockdown viability, ATP luminescence, 48 h; Potency, µM (top dose mostly 46.1 µM), for inactives: at the highest dose activity, negative = toxicity, most hits filed as cytotoxic; hit rate 2% among 360,000; AID 686971;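 further: potency means the concentration at half of the fitted maximal effect; 0% = DMSO wells and -100% = cell-free medium wells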
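After a 2 h attachment period, IDH1KD HT-1080 cells took pin-transferred compound for 48 h at 37 °C; ATP-based luminescence after 10 min room-temperature reagent incubation reported viability.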
HT1080-NT tox – kills 2HG-producing HT-1080-NT fibrosarcoma cells | HT-1080-NT fibrosarcoma viability, CellTiter-Glo ATP luminescence, 48 h | Potency, µM (series often up to 46.1 µM), for inactives: at the top dose activity, negative = less viability, most hits filed as cytotoxic | hit rate 1.6% among 360,000;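 further: NT is the 2HG producing partner of a matched IDH1 knockdown line; potency means the concentration at half of the fitted maximal effect; 0% = DMSO-treated cells and -100% = media-only wells without cells; nearly all actives have a fitted effect of over 55% in size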
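Viability by CellTiter-Glo luminescence after 48 h compound exposure at 37C of HT-1080-NT cells (750/well, RPMI, 5% FBS). % activity scaled between DMSO wells and medium-only wells, then curve-fitted and categorized by curve class.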
TDP1 cell noCPT – qHTS for Inhibitors of human tyrosyl-DNA phosphodiesterase 1 (TDP1): qHTS in cells in absence of CPT; Potency, µM (titrated, usually from 46.2 µM), for the others: at the top dose activity change, negative = growth inhibition, most hits filed as inhibitors; DT40 Tdp1-/- hTDP1 cells, no CPT, ATP luminescence, 48 h; hit rate 15% among 420,000; further: potency means the concentration at half of the fitted maximal effect; nearly all actives have a fitted effect of over 55% in size
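Stably hTDP1-transfected Tdp1-null chicken DT40 cells were treated with library compounds minus camptothecin and grown for at least 48 hr at 37 °C, after which cellular ATP was quantified by luminescence.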
TDP1 cell CPT – DT40-hTDP1 cell growth loss with CPT | chicken DT40 Tdp1-/-;hTDP1 cells + 20 nM CPT, ATP luminescence, 48 h | Potency, µM (titrated, usually from 46.2 µM), for the others: at the highest dose activity change, negative = growth inhibition, usual class: inhibitors | hit rate 12% among 420,000 | AID 686979; further: potency means the concentration at half of the fitted maximal effect; nearly all actives have a fitted effect of over 55% in size
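Cell growth measured by CellTiter-Glo luminescence after a minimum 48 h, 37 C compound exposure with 20 nM CPT in Tdp1-knockout DT40 cells stably expressing hTDP1, seeded 400/well; qHTS titration format.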
IL-1B inflam inh – inflammasome signaling inhibition, IL-1 beta readout. hit rate 4.7% among 360,000. THP-1 LPS/ATP IL-1B secretion, AlphaLISA, 16 h; hits give low values. activity change, % at 57.5 µM. AID 743279; in the data active means activity change below about -50%; inconclusive means mostly about -30% to -49%
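Secreted IL-1B measured by AlphaLISA bead assay after 16 h compound exposure of THP-1 cells; compounds (final up to 57.5 uM) added 1 h before LPS (250 ng/mL) and ATP (1.25 mM) stimulation; lower signal means less secretion.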
* marks the source's active call; other numbers are inactive results; ? = inconclusive; · = no result given. Most compounds without a hit are left out; they make up all but 19% or so of the library. Unless noted, the call rests on the fitted dose curve; in most records, active means well fitted curve in the direction sought with a large enough effect; inconclusive means small, poorly fitted or top-dose-only effect, or another doubt; inactive means no such curve, though single readings can be large; an effect the other way counts as inactive or inconclusive. Unless noted, on the % scale 0 is the no-effect control and ±100 the full control effect.

SMILES	HT1080 IDH1KD tx	HT1080-NT tox	TDP1 cell noCPT	TDP1 cell CPT	IL-1B inflam inh
CCc1cccc(C)c1Nc1c(-c2ccsc2)nc2ncccn12	·	·	7.3µM*	5.8µM*	·
O=[N+]([O-])c1ccc2c(c1)c1ccccc1n2CCO	?	?	?	9%	·
C[C@@H]1CCCN1[C@H]1CS(=O)(=O)N[C@@H]1COCc1ccccc1	0%	6%	-4%	-8%	8
Cc1cc(N/N=C/c2cccc([N+](=O)[O-])c2)nc(-n2nc(C)cc2C)n1	15%	0%	3.7µM*	4.1µM*	12
CC(C)(C)OC(=O)NCc1ccc(NC(=O)c2nc[nH]c2C(=O)NCCNC(=O)c2[nH]cnc2C(=O)Nc2ccc(CNC(=O)OC(C)(C)C)cc2)cc1	13µM*	12µM*	18µM*	15µM*	60
Cc1cc(S(=O)(=O)N2CCCC2)ccc1OCC(=O)NC1CCCC1	-7%	6%	-22%	1%	14
O=C(c1ccco1)N1CCCC(N2CCN(c3cccc(C(F)(F)F)c3)CC2)C1 (configuration not stated)	-14%	0%	21µM*	16µM*	?
O=C(Nc1ccc(S(=O)(=O)N2CCc3ccccc32)cc1)C(F)(F)F	-20%	-18%	?	7%	-8
Cc1ccc(-c2nnn(CC(=O)Nc3ccc(S(=O)(=O)N4CCC(C)CC4)cc3)n2)cc1	12µM*	23µM*	18µM*	?	0
CCOC(=O)c1c(CN2CCN(C)CC2)oc2ccc(OC)cc12	1%	7%	-5%	-1%	?
CN(C)C(=O)c1ccc(NC(=O)Cn2nnnc2-c2ccccc2F)cc1	·	·	18µM*	15µM*	·
COC(=O)c1cc(Cl)c(NC(=O)/C=C/c2ccc(Cl)cc2)cc1OC	-4%	-4%	?	?	0
COc1ccc2c(c1)C(=O)N(c1ccc(C)cc1C)C(=O)C2	15%	14%	21µM*	13µM*	14
N=c1c2c(-c3ccccc3)c(-c3ccccc3)oc2ncn1CCN1CCOCC1	?	?	16µM*	?	?
Cc1cc(Br)cn2c(Cc3cccc(F)c3)c(-c3ccccc3)nc12	-29%	?	18µM*	29µM*	0
CC(C)[C@H](NC(=O)c1ccccc1F)C(=O)OCC(=O)NC(=O)NC1CCCCC1	-10%	1%	-6%	?	-6
CS(=O)(=O)Nc1ccc(C(=O)Nc2ccc3ccccc3c2)cc1	-29%	?	5.2µM*	2.9µM*	16
CC(C)Cn1cnc2c(SCCc3ccccc3)nc(N)nc21	-3%	-16%	?	?	-9
COc1ccc(-c2cc(C(=O)NNC(=O)c3csc(N4CCOCC4)n3)c3ccccc3n2)cc1	-7%	-7%	?	-26%	-15
COC1=CC(=O)c2ccccc2C1=O	5.2µM*	12µM*	4.1µM*	3.7µM*	9
COc1ccc(CN2C(=O)c3ccccc3C2c2nnnn2-c2ccc3c(c2)OCCO3)cc1 (configuration not stated)	0%	-10%	16µM*	?	-19
CSc1nnc2c(n1)OC=Nc1ccc(Br)cc1-2	-1%	19%	-9%	-20%	43
COc1ccccc1CCC(=O)Nc1ccc2c(c1)c(=O)n(C)n2Cc1ccc(F)cc1	5.8µM*	3.3µM*	5.2µM*	4.6µM*	35
COc1cc(NC(=O)Cn2c(=O)n(Cc3ccccc3)c(=O)c3oc4ccccc4c32)cc(OC)c1	·	·	-12%	-4%	·
Cc1ccc(-c2cc(C(=O)N/N=C/c3c(C)nn(C)c3C)c3ccccc3n2)cc1C	?	?	10µM*	12µM*	-51*
SMILES	HT1080 IDH1KD tx	HT1080-NT tox	TDP1 cell noCPT	TDP1 cell CPT	IL-1B inflam inh
O=C(C[n+]1cc(-c2ccccc2)n2c1CCCCC2)c1ccc(Cl)cc1	-3%	-2%	16µM*	21µM*	-76*
O=C(c1ccc(Cl)cc1)N(c1ccccn1)C1CCCCC1	-10%	-5%	26µM*	-30%	-1
Cc1cccc(C)c1NC(=O)CN(C)C(=O)c1cccc(S(=O)(=O)N2CCN(c3ccc(F)cc3)CC2)c1	-25%	?	7.3µM*	12µM*	-19
N#CC1=C(N)c2ccccc2CC12CCCCC2	-29%	1%	?	?	-52*
CCOC(=O)C1CCCN(S(=O)(=O)c2ccc3ccccc3c2)C1 (configuration not stated)	-17%	-24%	?	-28%	18
CCOC(=O)C1(Cc2cccc(OC)c2)CCCN(C(=O)c2ccccc2C)C1 (configuration not stated)	-21%	-15%	16µM*	?	23
COc1ccccc1-c1csc(NC(=O)c2cc(-c3cccs3)nc3ccccc23)n1	12%	5%	-27%	-21%	-14
O=C(NCCF)C1Nc2ccc(OC(F)(F)F)cc2C2C=CCC12 (configuration not stated)	16%	10%	-24%	?	0
COc1cc(/C=C/C(=O)OCC(=O)NC(=O)NC23CC4CC(CC(C4)C2)C3)ccc1OCC#N	-13%	-21%	21µM*	?	?
CCOC(=O)N1CCC(N2Cc3cccc(C(=O)NCc4ccc(C)cc4)c3C2=O)CC1	-1%	-3%	?	?	5
Cn1ncc([N+](=O)[O-])c1C(=O)Nc1ccc(-c2nc3ccccc3[nH]2)cc1	-15%	?	18µM*	?	-14
Cc1ccccc1NC(=O)CN1CCN(C)CC1	20%	?	-9%	6%	6
CCOC(=O)c1c(C)oc2nc(C)nc(N3CCN(c4ccccc4F)CC3)c12	·	·	7.3µM*	15µM*	·
CCN(CC)S(=O)(=O)c1ccc2oc(C(=O)Nc3ccc(OC)cc3OC)c(C)c2c1	11%	2%	12µM*	18µM*	6
Cc1ccc(S(=O)(=O)NC2CC(=O)N(c3ccc4c(c3)OCCO4)C2)cc1 (configuration not stated)	-8%	-3%	?	?	10
O=C(NCc1ccco1)c1ccc2c(c1)N(Cc1ccc(F)cc1)C(=O)c1ccccc1S2=O (configuration not stated)	·	·	16µM*	?	·
CCCCN(CCCC)Cc1cc(=O)oc2cc(OC)c(Cl)cc12	3%	5%	?	?	-4
COc1ccc2nc3sc(C(=O)N4CCN(C)CC4)cc3cc2c1	-5%	-3%	-17%	-10%	-4
